Laboratory results published in PubChem BioAssay (NCI).
Compounds without any hit were thinned out: in the full panel of roughly 83,000, 20% have a hit.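 Step 1: grow cells in 96-well plates. Step 2: add test compound at a single concentration. Step 3: incubate 48 h. Step 4: record percent growth.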 Values without a mark were called inactive. Calls of active or inactive are those of the source. How the source made its calls: active means growth percent below 10; inactive means the rest.

Legend:
Test in all cases: NCI-60 one-dose screen, 48 h (100 = growth as untreated, 0 = no growth, -100 = all killed)
Conditions in all cases: 10 µM unless noted
[1] = system: NCI-H23 lung
[2] = system: NCI-H226 lung
[3] = system: NCI-H322M lung
[4] = system: HOP-62 NSCLC
[5] = system: NCI-H460 lung
[6] = system: NCI-H522 lung
[7] = system: A549/ATCC NSCLC
[8] = system: 786-0 renal
[9] = system: COLO 205 colon
[10] = system: DU-145 prostate
[11] = system: K-562 leukemia
[12] = system: MALME-3M melanoma
[13] = system: MDA-MB-231 breast
[14] = system: RXF 393 renal
[15] = system: SF-268 CNS
[16] = system: SF-295 CNS
[17] = system: SF-539 CNS
[18] = system: UACC-257 melanoma
[19] = system: M14 melanoma
[20] = system: HOP-92 NSCLC

Compound | growth [1] | growth [2] | growth [3] | growth [4] | growth [5] | growth [6] | growth [7] | growth [8] | growth [9] | growth [10] | growth [11] | growth [12] | growth [13] | growth [14] | growth [15] | growth [16] | growth [17] | growth [18] | growth [19] | growth [20] [%]
COc1cc([C@@H](CCO)C[C@H](C)c2ccc3ccccc3c2)cc(OC)c1OC | 54.6% | 56.4% | 46.7% | 40.6% | 17.3% | -7.95% (active) | 46.8% | 28% | 16.1% | 47.1% | 12.1% | 44.5% | 43.8% | 32.3% | 48.9% | 19.6% | 9.87% (active) | 60.6% | 15.5% | –
CC(C)(Sc1cc(C(C)(C)C)c(O)c(C(C)(C)C)c1)Sc1cc(C(C)(C)C)c(OC(=O)CCC(=O)O)c(C(C)(C)C)c1 | 40% | 67.4% | 56.4% | 44.7% | 28.9% | 36.9% | 28.6% | 44.7% | 55% | 57.2% | 69.4% | 65.8% | 58.3% | 67% | 57.3% | 42.1% | 47.8% | 61.8% | 50.9% | –
COc1ccc(/C=C(\C(=O)NCc2cccnc2)S(=O)(=O)c2ccccc2)cc1OC | 37.1% | 74.6% | 41.3% | 50.7% | 14.7% | -4.24% (active) | 45.7% | 20.8% | 30.2% | 5.77% (active) | 8.68% (active) | 48% | 22.8% | 15.5% | 29.1% | 57.8% | 15.3% | 44.7% | 28.8% | –
CCCCCCCCn1ccc2cc(NC(=O)CN=[N+]=[N-])ccc21 | 102% | 95.4% | 102% | 114% | 107% | 88.3% | 100% | 94.1% | 118% | 108% | 93.5% | 109% | 101% | 104% | 97.9% | 100% | 106% | 103% | 109% | –
CC(=O)N1N=C(c2ccc(Nc3nc(Nc4ccc(F)cc4)nc(Nc4ccc(F)cc4)n3)cc2)CC1c1ccc(N(C)C)cc1 (stereo unspecified) | 52.2% | 74.6% | 84% | 54.5% | 54.3% | 46% | 39.3% | 58.5% | 46.6% | 78.2% | 16.8% | 42.1% | 70% | 9.66% (active) | 74.4% | 18.2% | 65.5% | 74.2% | – | –
COC12C=C/C(=C(/C(=O)OCc3cncnc3)C(=O)CCCCCCCCC3(OC)C=C/C(=C(/C(=O)OCc4cncnc4)C(=O)CCCCCCCC1)O3)O2 | -49.9% (active) | -78% (active) | -66% (active) | 9.7% (active) | -20.5% (active) | -33.8% (active) | -7.89% (active) | -70.7% (active) | -30.5% (active) | -42.7% (active) | -16.8% (active) | -70.8% (active) | 5.88% (active) | -74.2% (active) | -10.6% (active) | -13.8% (active) | -27% (active) | -12.7% (active) | -12.3% (active) | –
O=c1oc2c(cc1-c1ccccc1)c[n+]([O-])c1ccccc21 | 101% | 93.5% | – | 99.2% | 98% | 98.9% | 98% | 90.3% | 102% | 103% | 92.6% | 97.7% | 91.8% | 94.6% | 107% | 101% | 101% | 100% | 103% | 86.4
N#Cc1ccc(/C=C/c2cn(-c3ccccc3)nc2-c2cccc([N+](=O)[O-])c2)cc1 | 56.4% | 6.28% (active) | – | 37.8% | 40.1% | 20.1% | 49.5% | 58.7% | 83.6% | 59.5% | 61.2% | 50.3% | 36.1% | 67.1% | 56.5% | 62.5% | 65.7% | 70.2% | 68.8% | 74.6
